Results taken from the supplement of paper PMC12024424.
Where a name gives a salt, the structure may show the parent alone.

Test system: Staphylococcus aureus Sa2 (MRSA, cystic fibrosis isolate)
Experiment: growth reduction vs untreated control (OD550); higher = stronger antibacterial activity
Conditions: 0.1 mM; 24 h
Description: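 Single-dose screen of the MedChem Express Drug Repurposing Library (0.1 mM, 1% DMSO) against planktonic MRSA S. aureus Sa2 (CF isolate) in TSB in 96-well plates, 37 °C aerobic, 24 h. Assays were run in triplicate and repeated twice.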

Compound | growth reduction [%]
NC(=O)c1cccc2cn(-c3ccc([C@@H]4CCCNC4)cc3)nc12 [Niraparib (tosylate)] | 99.5
NC(=O)N1c2ccccc2C[C@H](O)c2ccccc21 [Eslicarbazepine] | 92.7
CN(CCCCCCCCCCN(C)C(=O)Oc1cccc([N+](C)(C)C)c1)C(=O)Oc1cccc([N+](C)(C)C)c1 [Demecarium Bromide] | 100
Cc1cc(Nc2ncc(Cl)c(Nc3ccccc3S(=O)(=O)C(C)C)n2)c(OC(C)C)cc1C1CCNCC1 [Ceritinib dihydrochloride] | 100
CCc1cc(F)c2nc(N3CCC(NC4CCOCC4)CC3)c(-c3nc(C)no3)c(C)c2c1 | 100
C=C[C@@](C)(/C=C/c1ccc(O)cc1)CCC=C(C)C [Bakuchiol] | 100
CC(C)C[C@@H](C(=O)N[C@H](C(=O)OC1CCCC1)c1ccccc1)[C@H](O)C(=O)NO [Tosedostat] | 100
C[C@H]1CNCCCN1S(=O)(=O)c1cccc2cncc(F)c12 [Ripasudil] | 100
CC1CS(=O)(=O)CCN1/N=C/c1ccc([N+](=O)[O-])o1 (stereo not drawn) [Nifurtimox] | 100
Cc1cc(C)cc([C@@H]2CCCN2Cc2ccc(Oc3ccc(C(N)=O)cc3F)cc2)c1 [Aticaprant] | 100
CCCCCCCCCCCC1=C(O)C(=O)C=C(O)C1=O [Embelin] | 100
CCOc1cc2ncc(C#N)c(Nc3ccc(F)c(Cl)c3)c2cc1NC(=O)/C=C/CN(C)C [Pelitinib] | 90.6
CCCCCOc1ccccc1/C(=C\SC)n1ccnc1 [Neticonazole] | 100
